This is an account of results in PubChem BioAssay AID1159524 (National Center for Advancing Translational Sciences (NCATS), 2015).

Among all 410,000 compounds or so, about 5,100 (1.2%) were called active. Inconclusive results (about 8%) are left out. Calls follow the shape of the full dose curve; tested in HEK293T cells. The list comes from a sample in which actives are over-represented; it also holds similar structures and randomly drawn compounds. Entries that show only a call come without a potency.
Potency is read from the fitted curve at half-maximal effect.

A short description of this assay: High Throughput Screening for Foot and Mouth Disease Virus Antivirals. Also: nearly all actives have a fitted effect of over 45% in size. Conditions: FMDV antiviral cell-based qHTS; series mostly up to 57.9 µM. (Quantitative high-throughput screening tests each substance at several concentrations.)
In the case of `Cc1ccc(CN2COc3cc(C)c4c(oc(=O)c5ccccc54)c3C2)cc1`, the Potency entry is “inactive”.

In the case of `Cc1c(S(=O)(=O)O)oc2c1C(=O)C(=O)c1c-2ccc2c1CCCC2(C)C`, the Potency result was “inactive”.

In the case of `COc1cccc2oc(CCc3ccccc3)cc(=O)c12`, the Potency result was “inactive”.

For the molecule `Cc1ccsc1C(=O)OCC(=O)c1cc(C)n(CC2CCCO2)c1C` (stereo unspecified), the Potency is 100 µM (active).

`COc1ccc(CCNc2cc(N3CCN(C(=O)c4ccccc4OC)CC3)ccc2[N+](=O)[O-])cc1OC`: the Potency was 8.91 µM (active).

As for `CCCCCCCCCCOC(=O)Cn1c(COc2cccc(OC)c2)[n+](C)c2ccccc21`, the Potency is 28.2 µM (active).

On to `CC(C)CC(NS(=O)(=O)c1ccc2c(c1)oc(=O)n2C)C(=O)NCc1ccccc1Cl` (stereo unspecified), for which the Potency result is “inactive”.

Regarding `O=C(Cc1ccc(Cl)cc1)NCC(c1cccs1)S(=O)(=O)c1ccc(Cl)cc1` (stereo unspecified), the Potency entry is “inactive”.

As for `COc1ccc(-c2c(C)c3ccc(O)c(CN4CCCC4)c3oc2=O)cc1OC`, the Potency result is “inactive”.

On to `Cc1nc(-c2ccccc2)cn2c1nc1ccccc12`, for which the Potency result is “inactive”.

With `CCOC(=O)C1=C(c2ccccc2)NC(=O)NC1c1cc(OC)c(OC)cc1OC` (stereo unspecified), the Potency entry was “inactive”.

As to `O=C(CSc1nc2ccc(Nc3nc(N4CCOCC4)nc(N4CCOCC4)n3)cc2s1)NCc1ccco1`, the Potency result was “inactive”.

`CCn1c(C)c(C)c2cc(C(=O)N3CCN(c4cccc(C)c4C)CC3)ccc21`: the Potency entry was “inactive”.

`COc1cc(Cl)c(C)cc1NC(=O)COC(=O)c1cc(SC)ccc1Cl`: the Potency result was “inactive”.

Consider `Cc1cc(C(=O)CCl)c(C)n1CC1COc2ccccc2O1` (stereo unspecified), for which the Potency is 12.6 µM (active).

Consider `CCOc1c(Br)cc(/C=C2\C(=O)N(CCC#N)N=C2C)cc1OC`, for which the Potency was 28.2 µM (active).

Consider `Cc1cc(C)n2nc(C(=O)Nc3cccc(S(=O)(=O)N4CCOCC4)c3)nc2n1`, for which the Potency entry is “inactive”.

As to `CC=CCn1c(SCCCc2ccccc2)nc2c1c(=O)[nH]c(=O)n2C`, the Potency entry is “inactive”.

On to `Cc1nc2cnc(Oc3cccc(Cl)c3)nc2n(C2CC2)c1=O`, for which the Potency entry was “inactive”.

Consider `O=c1n(Cc2cccc(C(F)(F)F)c2)c2ccccc2c2nc(-c3ccccc3)nn12`, for which the Potency entry was “inactive”.

`CCS(=O)(=O)N1CCc2cc(C(=O)N3CCN(c4ccccc4OC)CC3)ccc21`: the Potency entry was “inactive”.

Turning to `Cc1ccccc1C(CC(=O)c1cccs1)C(C#N)C#N` (stereo unspecified), the Potency is 11.2 µM (active).

Consider `Cc1ccc(-n2ncc3c(=O)n(Cc4cccc(C(F)(F)F)c4)cnc32)cc1C`, for which the Potency entry was “inactive”.

As to `O=C(c1ccncc1)N1CCC2(CCN(Cc3cc(C(F)(F)F)cc(C(F)(F)F)c3)CC2)CC1`, the Potency entry was “inactive”.

As to `CN1CCCCCC1C(=O)NCCN1Cc2ccccc2OC(c2ccsc2)C1` (stereo unspecified), the Potency result is “inactive”.

In the case of `CN(C)S(=O)(=O)c1ccc(NC(=O)COC(=O)Cn2[nH]c(=O)c3ccccc3c2=O)cc1`, the Potency result is “inactive”.

With `CC(C)(C)NC(=O)COC(=O)c1cc(Cl)ccc1[N+](=O)[O-]`, the Potency result was “inactive”.

In the case of `CC1CN(Cc2nc3c(c(=O)n(C)c(=O)n3C)n2Cc2cccc(Cl)c2)CC(C)O1` (stereo unspecified), the Potency entry is “inactive”.

In the case of `O=C(CCCC(=O)N1CCN(c2cccc(Cl)c2)CC1)c1ccccc1`, the Potency entry was “inactive”.

`CCOc1cccc2sc(N3CCN(C(=O)C4CC4)CC3)nc12`: the Potency entry is “inactive”.

As for `CCC1CN(CCNC(=O)c2cccc(C)n2)Cc2cc(OC)ccc2O1` (stereo unspecified), the Potency result was “inactive”.

With `CC(C)CNC(=O)C1CCCN(S(=O)(=O)c2ccc(-n3cnnn3)cc2)C1` (stereo unspecified), the Potency result is “inactive”.

As to `Cc1n[nH]c(C)c1S(=O)(=O)N1CCCC(C(=O)NCC2COc3ccccc3O2)C1` (stereo unspecified), the Potency result was “inactive”.

`Cc1ccccc1OCC(=O)Nc1ccc(N2CCN(C(=O)C(C)C)CC2)c(Cl)c1`: the Potency is 14.1 µM (active).

Regarding `OC(CN=c1sc2ccccc2n1CC(O)COc1ccccc1)COc1ccccc1` (stereo unspecified), the Potency was 20 µM (active).

Consider `Cc1ccc(NS(=O)(=O)c2ccc3c(c2)CC(=O)N3)cc1Cl`, for which the Potency result was “inactive”.

Regarding `C=CCn1c(SCc2ccccc2)nc2c1c(=O)[nH]c(=O)n2C`, the Potency entry is “inactive”.

Consider `COc1ccc(CN2CCOc3c(cc(-c4ncc(C(F)(F)F)cc4Cl)cc3OCC3CCCO3)C2)c(O)c1` (stereo unspecified), for which the Potency result is “inactive”.

On to `CC(C)(C)c1ccc(OC(=O)N2CCCCC2)cc1`, for which the Potency entry was “inactive”.

On to `Cc1cc(=O)[nH]c(SCc2ccc(Cl)cc2)n1`, for which the Potency entry was “inactive”.

Take `CCOC(=O)c1c(NC(=O)COC(=O)c2ccc(S(=O)(=O)C(F)F)cc2)sc(C(=O)N(C)C)c1C`: the Potency result was “inactive”.

In the case of `Nc1ncnc2c1ncn2C1CC(O)C(CO)O1` (stereo unspecified), the Potency entry is “inactive”.

For the molecule `O=C(c1cccc(Cn2cccn2)c1)N1CCOc2c(cc(-c3csc4ccccc34)cc2OC2CCOC2)C1` (stereo unspecified), the Potency result was “inactive”.

As for `COc1cccc(N2CCN(C3CC(=O)N(c4ccc(Cl)cc4)C3=O)CC2)c1` (stereo unspecified), the Potency result is “inactive”.

Turning to `Cc1ccc(CNC(=O)COC(=O)C2CCC2)cc1`, the Potency is 31.6 µM (active).

For `CC(=O)OC1CCC2(O)CC1(C)CCC1C2CC1(C)C` (stereo unspecified), the Potency entry was “inactive”.

In the case of `COc1ccc(-n2nnc(-c3nsc(NC(=O)c4ccc(C)c(C)c4)n3)c2C)cc1Cl`, the Potency result was “inactive”.

Turning to `COc1cc(=O)n2c(c1C(=O)NC(C)c1ccco1)CCN(Cc1cc(C)cc(C)c1)CC2` (stereo unspecified), the Potency entry was “inactive”.

For `COCCn1c(=O)c(-c2ccccc2)nc2cnc(N3CCOCC3)nc21`, the Potency entry is “inactive”.

Take `Cc1csc(OCC(=O)Nc2ccc(C)c(C)c2)n1`: the Potency result is “inactive”.

On to `COc1ccc(CNC(=O)CSCc2nc(-c3ccccc3F)oc2C)cc1`, for which the Potency entry was “inactive”.

As for `CCNS(=O)(=O)c1ccc(CCC(=O)N2CCN(c3cc(Cl)ccc3C)CC2)cc1`, the Potency was 15.8 µM (active).

As for `CN(CCO)c1ccc(/C=N/Nc2nncc3ccccc23)cc1`, the Potency is 10 µM (active).

As for `CCCc1nc(SCC(=O)Nc2ccccc2OC)c2c(=O)n(C)c(=O)n(C)c2n1`, the Potency is 25.1 µM (active).

As for `CCC(=O)Nc1ccccc1-c1nc2ccccc2n(CC(=O)Nc2ccc(C)c(C)c2)c1=O`, the Potency entry is “inactive”.

In the case of `CCOC(=O)c1c(C)[nH]c(C)c1S(=O)(=O)N1CCC(C(=O)Nc2ccc(C)c(Cl)c2)CC1`, the Potency entry was “inactive”.

`c1ccc(CCCCN2CCC(c3ccccc3)CC2)cc1`: the Potency entry is “inactive”.

In the case of `CCc1ccccc1NC(=O)N1CCC2(CC1)Oc1ccccc1C(=O)N2Cc1ccccc1F`, the Potency entry is “inactive”.

Turning to `O=C(Nc1cc(-c2nc3ccccc3o2)ccc1Cl)c1cc([N+](=O)[O-])ccc1N1CCOCC1`, the Potency entry is “inactive”.

In the case of `CCC(=O)N1CCc2cc(S(=O)(=O)NC(Cc3ccccc3)C(=O)NCc3ccc(C)cc3)ccc21` (stereo unspecified), the Potency entry is “inactive”.

In the case of `Cc1ccc2c(C)nc(N3CCCC(C(=O)NC(C)(C)CO)C3)nc2c1` (stereo unspecified), the Potency result was “inactive”.

As for `CCc1cccc(C)c1Nc1c(-c2ccc(N(C)C)cc2)nc2ncccn12`, the Potency entry was “inactive”.

On to `CN(C)S(=O)(=O)c1ccc(C(=O)NCC(C)(C)N2CCOCC2)cc1`, for which the Potency result was “inactive”.

Turning to `CCN(CCCCOC(=O)c1ccc(OC)c(OC)c1)C(C)Cc1ccc(OC)cc1` (stereo unspecified), the Potency result is “inactive”.

`CC(C)(C)c1ccc(Oc2ccc(N)cc2)cc1`: the Potency was 2.51 µM (active).

Regarding `COCC1CCCN(Cc2ccc3c(c2)CN(C(=O)c2ccnn2C)CCO3)C1` (stereo unspecified), the Potency result was “inactive”.
